About 8,800 targets were measured; listed, in parts, are those with a hit and a random draw of the rest. About 0.5% of all pairs of compound and target were hits. Values without a mark were called inactive.
Assays:
Assay in all cases: log2 fold change, soluble protein after heating vs DMSO (PISA); higher = thermal stabilisation; K562 lysate, 10 uM; active = over 0.2 and 3.5 SD of the protein, either way, in both replicates (recomputed)
vemurafenib = compound: CCCS(=O)(=O)Nc1ccc(F)c(C(=O)c2c[nH]c3ncc(-c4ccc(Cl)cc4)cc23)c1F [vemurafenib]
Method in brief: (§1)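 Thermal stability, expressed as log-two fold change relative to solvent controls, is given from duplicates. Crude K562 extract in PBS pH 7.4 with 1 mM MgCl2, at 1 mg/mL protein, was treated with 10 μM compound for 30 min and heated in aliquots for 3 min across 48°C-58°C. After pooling, adjustment to 0.5% NP-40 at 4°C and centrifugation at 21,000xg for 90 min, supernatant protein was measured by TMTpro 16plex LC-MS/MS with channel sums equalised.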

barasertib = compound: CCN(CCCOc1ccc2c(Nc3cc(CC(=O)Nc4cccc(F)c4)[nH]n3)ncnc2c1)CCOP(=O)(O)O [barasertib]
Method in brief: as §1

[1] = compound: CC[C@@H]1C(=O)N(C)c2cnc(Nc3ccc(C(=O)NC4CCN(C)CC4)cc3OC)nc2N1C1CCCC1
Method in brief: as §1

saracatinib = compound: CN1CCN(CCOc2cc(OC3CCOCC3)c3c(Nc4c(Cl)ccc5c4OCO5)ncnc3c2)CC1 [saracatinib]
Method in brief: as §1

sotrastaurin = compound: CN1CCN(c2nc(C3=C(c4c[nH]c5ccccc45)C(=O)NC3=O)c3ccccc3n2)CC1 [sotrastaurin]
Method in brief: as §1

defactinib = compound: CNC(=O)c1ccc(Nc2ncc(C(F)(F)F)c(NCc3nccnc3N(C)S(C)(=O)=O)n2)cc1 [defactinib]
Method in brief: as §1

[2] = compound: CNc1nc(-c2ccc3c(N)n[nH]c3c2)cc(N2C[C@@H](C(=O)NC3CCCCC3)CC[C@H]2C)n1
Method in brief: as §1

encorafenib = compound: COC(=O)N[C@@H](C)CNc1nccc(-c2cn(C(C)C)nc2-c2cc(Cl)cc(NS(C)(=O)=O)c2F)n1 [encorafenib]
Method in brief: as §1

[3] = compound: COC(=O)[C@H](CCSC)NC(=O)C1=C(C=C(C=C1)NC[C@H](CS)N)C2=CC=CC=C2
Method in brief: as §1

[4] = compound: CCn1cc(-c2ccnc3[nH]c(-c4cccc(CN(C)C)c4)cc23)c(-c2ccc(NC(=O)N(C)C)cc2)n1
Method in brief: as §1

[5] = compound: CN1CCC(CNc2ccc3ncc(-c4cccc(OC(F)(F)F)c4)n3n2)CC1
Method in brief: as §1

alvocidib = compound: CN1CC[C@H](c2c(O)cc(O)c3c(=O)cc(-c4ccccc4Cl)oc23)[C@H](O)C1 [alvocidib]
Method in brief: as §1

[6] = compound: CNC(=O)C1=CC=CC=C1NC2=NC(=NC=C2Cl)NC3=C(C=C(C=C3)N4CCOCC4)OC
Method in brief: as §1

alisertib = compound: COc1cc(Nc2ncc3c(n2)-c2ccc(Cl)cc2C(c2c(F)cccc2OC)=NC3)ccc1C(=O)O [alisertib]
Method in brief: as §1

gefitinib = compound: COc1cc2ncnc(Nc3ccc(F)c(Cl)c3)c2cc1OCCCN1CCOCC1 [gefitinib]
Method in brief: as §1

[7] = compound: CCCS(=O)(=O)Nc1ccc(F)c(C(=O)c2c[nH]c3ncc(Cl)cc23)c1F
Method in brief: as §1

volasertib = compound: CC[C@@H]1C(=O)N(C)c2cnc(Nc3ccc(C(=O)N[C@H]4CC[C@H](N5CCN(CC6CC6)CC5)CC4)cc3OC)nc2N1C(C)C [volasertib]
Method in brief: as §1

[8] = compound: CCn1c(C(=O)N(C2CC2)C2CC2)cc2c3c(ncn3C)c(Nc3cc(C)n(C)n3)nc21
Method in brief: as §1

Tubastatin A = compound: CN1CCc2c(c3ccccc3n2Cc2ccc(C(=O)NO)cc2)C1 [Tubastatin A]
Method in brief: as §1

[9] = compound: COc1cc2nc(-c3cc(F)ccc3O)nc(N[C@@H]3CNC[C@H]3C(C)(C)O)c2cc1OC
Method in brief: as §1

Chain of UniProt P40337 (P40337 whole entry, looked up): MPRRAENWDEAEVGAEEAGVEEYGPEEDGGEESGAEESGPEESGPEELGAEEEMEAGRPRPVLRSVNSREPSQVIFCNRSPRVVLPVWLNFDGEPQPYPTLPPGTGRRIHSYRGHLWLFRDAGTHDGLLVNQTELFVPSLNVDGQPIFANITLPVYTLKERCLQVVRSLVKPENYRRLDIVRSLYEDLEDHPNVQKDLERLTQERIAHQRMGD
Chain of UniProt P42768 (P42768 whole entry, looked up): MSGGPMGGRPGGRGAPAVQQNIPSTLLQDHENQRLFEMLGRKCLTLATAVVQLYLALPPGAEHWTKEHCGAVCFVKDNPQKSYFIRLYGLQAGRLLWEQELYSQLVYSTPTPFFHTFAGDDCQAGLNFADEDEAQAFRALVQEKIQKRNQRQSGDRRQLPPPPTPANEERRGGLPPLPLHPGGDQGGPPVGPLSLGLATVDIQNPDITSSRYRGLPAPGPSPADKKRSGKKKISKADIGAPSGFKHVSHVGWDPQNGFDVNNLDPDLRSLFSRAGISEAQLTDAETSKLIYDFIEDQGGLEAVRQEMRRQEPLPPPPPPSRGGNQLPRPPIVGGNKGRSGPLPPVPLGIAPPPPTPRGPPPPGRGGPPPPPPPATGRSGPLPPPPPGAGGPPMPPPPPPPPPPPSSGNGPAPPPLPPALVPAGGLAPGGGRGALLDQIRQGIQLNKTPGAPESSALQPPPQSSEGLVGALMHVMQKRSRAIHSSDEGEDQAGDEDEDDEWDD
Chain of UniProt Q96IR2 (Q96IR2 whole entry, looked up): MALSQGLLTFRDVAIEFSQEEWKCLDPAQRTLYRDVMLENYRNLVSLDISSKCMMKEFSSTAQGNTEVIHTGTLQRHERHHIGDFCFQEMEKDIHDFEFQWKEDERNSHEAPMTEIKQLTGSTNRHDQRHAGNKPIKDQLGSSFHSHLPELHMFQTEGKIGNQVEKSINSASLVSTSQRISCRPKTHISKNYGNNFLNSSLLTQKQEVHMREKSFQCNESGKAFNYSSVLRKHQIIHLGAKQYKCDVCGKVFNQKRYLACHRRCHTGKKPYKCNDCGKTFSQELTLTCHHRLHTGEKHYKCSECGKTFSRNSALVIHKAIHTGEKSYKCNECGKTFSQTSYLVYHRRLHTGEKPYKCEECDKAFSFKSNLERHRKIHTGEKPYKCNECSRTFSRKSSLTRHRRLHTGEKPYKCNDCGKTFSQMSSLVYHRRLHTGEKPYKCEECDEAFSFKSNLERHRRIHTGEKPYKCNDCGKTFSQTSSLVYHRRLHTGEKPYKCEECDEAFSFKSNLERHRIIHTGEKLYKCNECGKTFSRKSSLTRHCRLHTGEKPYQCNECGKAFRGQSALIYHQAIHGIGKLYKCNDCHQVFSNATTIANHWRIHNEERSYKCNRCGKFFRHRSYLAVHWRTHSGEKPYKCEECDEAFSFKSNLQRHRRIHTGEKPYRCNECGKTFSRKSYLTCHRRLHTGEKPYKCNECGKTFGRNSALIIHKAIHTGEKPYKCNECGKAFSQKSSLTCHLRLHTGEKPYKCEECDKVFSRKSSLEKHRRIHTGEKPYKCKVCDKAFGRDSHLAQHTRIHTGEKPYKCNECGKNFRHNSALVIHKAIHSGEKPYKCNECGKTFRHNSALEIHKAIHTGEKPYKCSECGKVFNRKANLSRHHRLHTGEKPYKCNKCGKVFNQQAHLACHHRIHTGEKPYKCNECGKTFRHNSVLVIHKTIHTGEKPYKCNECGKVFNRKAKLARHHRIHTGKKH
Chain of UniProt O00488 (O00488 whole entry, looked up): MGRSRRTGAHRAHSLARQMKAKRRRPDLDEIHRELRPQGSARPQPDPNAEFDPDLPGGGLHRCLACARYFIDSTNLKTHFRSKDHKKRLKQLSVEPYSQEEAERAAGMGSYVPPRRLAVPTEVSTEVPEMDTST
Chain of UniProt Q6EMK4 (Q6EMK4 whole entry, looked up): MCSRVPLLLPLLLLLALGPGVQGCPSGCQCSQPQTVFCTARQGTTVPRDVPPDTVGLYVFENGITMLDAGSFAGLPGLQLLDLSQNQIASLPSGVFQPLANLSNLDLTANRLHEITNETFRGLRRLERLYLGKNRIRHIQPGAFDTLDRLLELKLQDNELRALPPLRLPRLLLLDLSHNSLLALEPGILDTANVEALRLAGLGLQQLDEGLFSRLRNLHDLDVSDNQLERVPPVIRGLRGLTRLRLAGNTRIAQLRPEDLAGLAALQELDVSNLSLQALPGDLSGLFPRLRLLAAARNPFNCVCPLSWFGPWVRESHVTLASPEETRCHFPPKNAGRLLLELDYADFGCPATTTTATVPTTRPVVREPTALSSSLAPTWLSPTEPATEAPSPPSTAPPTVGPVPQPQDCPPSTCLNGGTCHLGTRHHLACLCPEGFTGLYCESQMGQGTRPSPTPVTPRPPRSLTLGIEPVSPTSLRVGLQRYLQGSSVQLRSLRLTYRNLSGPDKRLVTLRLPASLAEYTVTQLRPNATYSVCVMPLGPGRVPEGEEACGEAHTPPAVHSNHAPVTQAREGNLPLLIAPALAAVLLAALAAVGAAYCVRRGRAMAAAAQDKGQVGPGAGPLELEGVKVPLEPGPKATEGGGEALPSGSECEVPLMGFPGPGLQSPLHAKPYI
Chain of UniProt Q9H582 (Q9H582 whole entry, looked up): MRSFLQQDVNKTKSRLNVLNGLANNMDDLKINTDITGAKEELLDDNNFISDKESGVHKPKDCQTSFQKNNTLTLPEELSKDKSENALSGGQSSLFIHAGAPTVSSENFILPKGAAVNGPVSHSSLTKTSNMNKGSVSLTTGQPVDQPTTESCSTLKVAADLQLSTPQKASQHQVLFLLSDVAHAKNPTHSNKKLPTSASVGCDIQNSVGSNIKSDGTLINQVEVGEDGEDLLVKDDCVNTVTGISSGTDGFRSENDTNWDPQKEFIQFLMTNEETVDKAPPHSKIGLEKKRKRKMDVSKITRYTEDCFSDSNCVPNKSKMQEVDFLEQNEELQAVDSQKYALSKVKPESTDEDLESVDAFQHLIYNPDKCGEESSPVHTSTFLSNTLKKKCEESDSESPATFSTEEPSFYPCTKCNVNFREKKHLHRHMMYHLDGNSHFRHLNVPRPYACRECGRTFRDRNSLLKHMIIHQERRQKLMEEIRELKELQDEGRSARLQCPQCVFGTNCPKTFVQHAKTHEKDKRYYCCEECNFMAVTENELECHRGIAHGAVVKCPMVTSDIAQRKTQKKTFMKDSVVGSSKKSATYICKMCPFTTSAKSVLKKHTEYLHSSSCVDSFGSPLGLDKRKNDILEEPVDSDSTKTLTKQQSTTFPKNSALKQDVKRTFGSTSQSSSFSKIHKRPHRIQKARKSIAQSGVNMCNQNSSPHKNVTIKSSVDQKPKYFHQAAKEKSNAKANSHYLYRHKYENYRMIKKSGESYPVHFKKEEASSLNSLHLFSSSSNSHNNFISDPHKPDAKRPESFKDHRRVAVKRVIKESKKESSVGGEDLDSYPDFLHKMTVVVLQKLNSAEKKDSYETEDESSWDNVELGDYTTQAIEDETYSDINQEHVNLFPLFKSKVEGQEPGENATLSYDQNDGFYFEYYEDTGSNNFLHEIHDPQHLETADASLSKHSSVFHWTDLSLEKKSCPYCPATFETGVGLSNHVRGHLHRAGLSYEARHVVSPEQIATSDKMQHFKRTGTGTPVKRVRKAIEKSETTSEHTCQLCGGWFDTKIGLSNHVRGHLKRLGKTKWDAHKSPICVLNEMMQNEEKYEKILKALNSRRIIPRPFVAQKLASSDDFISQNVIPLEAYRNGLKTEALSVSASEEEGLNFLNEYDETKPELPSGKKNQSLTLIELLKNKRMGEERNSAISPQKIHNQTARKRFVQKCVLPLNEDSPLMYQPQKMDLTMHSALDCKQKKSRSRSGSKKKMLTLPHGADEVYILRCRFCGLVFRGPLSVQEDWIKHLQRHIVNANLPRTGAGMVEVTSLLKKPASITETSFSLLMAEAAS
Chain of UniProt Q9UPT9 (Q9UPT9 whole entry, looked up): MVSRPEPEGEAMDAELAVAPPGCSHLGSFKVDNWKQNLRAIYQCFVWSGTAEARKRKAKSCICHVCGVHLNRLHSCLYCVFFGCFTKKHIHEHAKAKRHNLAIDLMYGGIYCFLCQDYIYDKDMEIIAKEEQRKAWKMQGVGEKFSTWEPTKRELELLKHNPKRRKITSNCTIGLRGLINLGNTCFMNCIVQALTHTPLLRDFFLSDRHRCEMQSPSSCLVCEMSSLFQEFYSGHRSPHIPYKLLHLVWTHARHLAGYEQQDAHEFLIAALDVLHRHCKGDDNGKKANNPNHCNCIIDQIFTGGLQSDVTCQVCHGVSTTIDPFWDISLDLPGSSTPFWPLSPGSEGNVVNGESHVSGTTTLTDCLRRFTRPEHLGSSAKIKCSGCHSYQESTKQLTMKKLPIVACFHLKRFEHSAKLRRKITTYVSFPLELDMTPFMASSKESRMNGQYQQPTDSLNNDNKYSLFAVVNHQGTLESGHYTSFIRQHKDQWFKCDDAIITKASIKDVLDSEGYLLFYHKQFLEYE
Chain of UniProt Q6PHR2 (Q6PHR2 whole entry, looked up): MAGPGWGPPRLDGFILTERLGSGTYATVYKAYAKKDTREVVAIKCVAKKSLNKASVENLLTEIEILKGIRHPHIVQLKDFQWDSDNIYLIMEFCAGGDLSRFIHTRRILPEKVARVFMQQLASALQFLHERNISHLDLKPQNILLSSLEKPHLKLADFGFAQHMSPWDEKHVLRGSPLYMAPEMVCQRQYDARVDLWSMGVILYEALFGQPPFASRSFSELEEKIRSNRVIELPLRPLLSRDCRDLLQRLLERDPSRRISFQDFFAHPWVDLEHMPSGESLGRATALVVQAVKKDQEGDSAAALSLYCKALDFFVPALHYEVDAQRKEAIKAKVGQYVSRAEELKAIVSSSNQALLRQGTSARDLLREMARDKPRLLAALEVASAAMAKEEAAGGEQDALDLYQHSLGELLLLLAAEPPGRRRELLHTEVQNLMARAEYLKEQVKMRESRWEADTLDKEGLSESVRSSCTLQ
Chain of UniProt P58557 (P58557 whole entry, looked up): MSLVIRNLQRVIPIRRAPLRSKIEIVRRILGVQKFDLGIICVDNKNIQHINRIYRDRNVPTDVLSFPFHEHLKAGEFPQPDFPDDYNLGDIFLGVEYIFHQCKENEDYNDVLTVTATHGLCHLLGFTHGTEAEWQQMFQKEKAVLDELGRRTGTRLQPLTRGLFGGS

Target | log2 fold change (vemurafenib) | log2 fold change (barasertib) | log2 fold change [1] | log2 fold change (saracatinib) | log2 fold change (sotrastaurin) | log2 fold change (defactinib) | log2 fold change [2] | log2 fold change (encorafenib) | log2 fold change [3] | log2 fold change [4] | log2 fold change [5] | log2 fold change (alvocidib) | log2 fold change [6] | log2 fold change (alisertib) | log2 fold change (gefitinib) | log2 fold change [7] | log2 fold change (volasertib) | log2 fold change [8] | log2 fold change (Tubastatin A) | log2 fold change [9]
UNKL (UniProt E9PDK2) | -0.118 | 0.047 | -0.075 | 0.002 | -0.05 | -0.008 | -0.042 | 0.044 | 0.106 | – | – | – | – | – | – | – | – | – | – | –
UNC13A (UniProt Q9UPW8) | – | – | – | – | – | – | – | – | – | -1.79 (active) | 0.531 | -0.643 | -0.11 | -0.067 | -0.076 | – | – | – | – | –
VPS72 (UniProt Q15906) | 0.054 | – | -0.009 | 0.04 | 0.024 | -0.078 | -0.02 | -0.016 | -0.134 | 0.056 | 0.078 | 0 | 0.041 | -0.058 | -0.108 | -0.139 | 0.162 | 0.021 | 0.028 | -0.017
ZNF845 (UniProt Q96IR2) | 0.085 | 0.088 | – | -0.019 | -0.012 | -0.001 | 0.093 | – | – | -0.012 | 0.078 | 0.011 | 0.314 | -0.018 | 0.035 | -0.024 | -0.044 | 0.135 | -0.149 | 0.035
YBEY (UniProt P58557) | -0.119 | – | -0.054 | -0.058 | – | 0.016 | -0.066 | -0.037 | 0.071 | – | – | – | -0.056 | – | – | – | – | – | – | –
ZNF644 (UniProt Q9H582) | 0.027 | 0.045 | 0.047 | -0.086 | 0.013 | 0.025 | -0.02 | 0.028 | -0.011 | -0.05 | -0.023 | 0.003 | -0.058 | -0.018 | -0.024 | – | – | -0.136 | -0.038 | –
ZNF652 (UniProt Q9Y2D9) | – | – | – | – | -0.034 | – | – | – | – | – | – | – | – | – | – | – | – | – | – | –
ULK3 isoform 4 (UniProt Q6PHR2) | 0.022 | 0.001 | -0.196 | 0.18 | -0.077 | 0.039 | 0.016 | -0.089 | -0.061 | -0.634 (active) | -0.285 | -0.014 | 0.004 | – | – | -0.042 | -0.139 | – | – | 0.089
VASN (UniProt Q6EMK4) | – | – | 0.046 | 0.065 | – | – | 0.096 | 0.2 | 0.02 | – | – | – | -0.087 | – | – | – | – | 0.023 | -0.161 | –
VHL (UniProt P40337) | 0.027 | -0.005 | -0.065 | 0.019 | -0.038 | -0.034 | -0.047 | 0.143 | -0.047 | 0.11 | -0.086 | -0.06 | -0.009 | 0.05 | -0.029 | – | – | -0.054 | -0.117 | –
UTRN isoform 2 (UniProt P46939) | – | -0.019 | -0.318 | – | – | – | – | -0.012 | -0.037 | 0.148 | -0.003 | -0.084 | -0.166 | – | – | – | – | – | – | –
ZNF281 (UniProt Q9Y2X9) | – | – | – | -0.069 | 0.028 | – | 0.095 | – | – | – | – | – | 0.025 | – | – | – | – | 0.011 | -0.16 | –
ZNF146 (UniProt Q15072) | – | – | – | 0.247 | – | – | 0.12 | – | – | – | – | – | – | – | – | – | – | – | – | –
WAC isoform 5 (UniProt Q9BTA9) | – | – | – | -0.078 | – | – | -0.117 | – | – | – | – | – | -0.359 | – | – | – | – | 0.047 | -0.119 | –
WAS (UniProt P42768) | – | 0.046 | 0.043 | -0.136 | – | – | 0.365 | 0.004 | 0.08 | 0.007 | 0.019 | -0.028 | 0.032 | -0.041 | 0.215 | – | – | – | – | –
ZFYVE19 isoform 3 (UniProt Q96K21) | – | -0.037 | – | – | – | – | – | – | – | – | – | – | – | – | – | 0.048 | -0.231 | – | – | -0.006
ZDHHC17 (UniProt Q8IUH5) | 0.058 | – | 0.077 | 0.205 | 0.117 | -0.053 | -0.04 | -0.044 | 0.183 | -0.346 | 0.141 | -0.44 | – | 0.037 | 0.24 | 0.047 | -0.071 | 0.166 | 0.074 | -0.032
URGCP (UniProt Q8TCY9) | 0.191 | -0.023 | – | 0 | – | -0.19 | -0.005 | – | – | – | – | – | – | 0.003 | 0.006 | – | – | -0.069 | 0.168 | –
XPOT (UniProt F5GYW6) | – | – | – | – | – | – | – | – | – | – | – | – | – | – | – | -0.204 | -0.112 | – | – | 0.121
ZNF593 (UniProt O00488) | 0.001 | -0.026 | -0.174 | -0.012 | -0.105 | 0.044 | -0.011 | -0.006 | -0.088 | -0.012 | 0.016 | -0.005 | -0.135 | – | – | 0.037 | -0.034 | 0.078 | -0.07 | 0.231
WSB1 (UniProt Q9Y6I7) | – | – | – | -0.159 | – | – | 0.12 | – | – | 0.078 | 0.08 | 0.184 | – | – | – | – | – | 0.105 | -0.014 | –
USP22 (UniProt Q9UPT9) | -0.019 | 0.008 | 0.026 | -0.026 | 0.018 | 0.017 | -0.027 | -0.007 | 0.055 | 0.031 | 0 | 0.102 | 0.034 | 0.02 | -0.011 | – | – | 0.034 | -0.044 | –
ZNF346 (UniProt Q9UL40) | – | 0.013 | 0.029 | 0.001 | 0.011 | – | -0.029 | -0.006 | 0.062 | 0.017 | -0.051 | 0.05 | -0.009 | -0.03 | 0.046 | 0.007 | -0.047 | -0.018 | 0.036 | 0.019

From the supplement of paper PMC10849652
